Screens (PubChem BioAssay)
SNCA viab count: counter-screen for SNCA expression inhibitors: cell viability; HEK-293-SNCA-luc viability, GF-AFC fluorescence, 24 h; Potency, µM (top dose mostly 57.1 µM), without a hit: at the highest dose activity change, negative = cytotoxicity, usual class: cytotoxic; 150,000 tested, 0.12% active;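 further: potency means the concentration at half of the fitted maximal effect; 0% = DMSO-treated cells and -100% = medium-only wells without cells; nearly all actives have a fitted effect of over 30% in size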
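HEK-293-SNCA-luc cells (1500/well) plated 24 h, then exposed 24 h to a dilution series; GF-AFC added 30 min at 37C, fluorescence 405/540 nm; normalised to medium-only and DMSO wells, Hill fit.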
IP6K1 inh: blocks human inositol hexakisphosphate kinase 1. IP6K1 kinase, ADP-Glo luminescence, 2 h; hits give low values. 140,000 tested, 0.81% active. activity change, % (series mostly up to about 58 µM); in the data active means activity change below about -25%; further: on the % scale 0 is the no-effect control and ±100 the full control effect
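ADP-Glo luminescence measures ADP made by human IP6K1 during a 2 h RT reaction with ATP/IP6 (mix at 1.3 mM/130 uM); top library doses 57.5 and 19.1 uM final.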
KDM5B inhibitor: inhibitors of human KDM5B histone demethylase; Q9UGL1; KDM5B demethylase, FDH-coupled NADH fluorescence (FDH is formaldehyde dehydrogenase); Potency, µM (series often up to 57.7 µM), usual class: inhibitors; 220,000 tested, 2.6% active; AID 1347165; further: potency means the concentration at half of the fitted maximal effect; 0% is about no effect; nearly all actives have a fitted effect of over 70% in size
Target sequence (Q9UGL1 whole entry, looked up): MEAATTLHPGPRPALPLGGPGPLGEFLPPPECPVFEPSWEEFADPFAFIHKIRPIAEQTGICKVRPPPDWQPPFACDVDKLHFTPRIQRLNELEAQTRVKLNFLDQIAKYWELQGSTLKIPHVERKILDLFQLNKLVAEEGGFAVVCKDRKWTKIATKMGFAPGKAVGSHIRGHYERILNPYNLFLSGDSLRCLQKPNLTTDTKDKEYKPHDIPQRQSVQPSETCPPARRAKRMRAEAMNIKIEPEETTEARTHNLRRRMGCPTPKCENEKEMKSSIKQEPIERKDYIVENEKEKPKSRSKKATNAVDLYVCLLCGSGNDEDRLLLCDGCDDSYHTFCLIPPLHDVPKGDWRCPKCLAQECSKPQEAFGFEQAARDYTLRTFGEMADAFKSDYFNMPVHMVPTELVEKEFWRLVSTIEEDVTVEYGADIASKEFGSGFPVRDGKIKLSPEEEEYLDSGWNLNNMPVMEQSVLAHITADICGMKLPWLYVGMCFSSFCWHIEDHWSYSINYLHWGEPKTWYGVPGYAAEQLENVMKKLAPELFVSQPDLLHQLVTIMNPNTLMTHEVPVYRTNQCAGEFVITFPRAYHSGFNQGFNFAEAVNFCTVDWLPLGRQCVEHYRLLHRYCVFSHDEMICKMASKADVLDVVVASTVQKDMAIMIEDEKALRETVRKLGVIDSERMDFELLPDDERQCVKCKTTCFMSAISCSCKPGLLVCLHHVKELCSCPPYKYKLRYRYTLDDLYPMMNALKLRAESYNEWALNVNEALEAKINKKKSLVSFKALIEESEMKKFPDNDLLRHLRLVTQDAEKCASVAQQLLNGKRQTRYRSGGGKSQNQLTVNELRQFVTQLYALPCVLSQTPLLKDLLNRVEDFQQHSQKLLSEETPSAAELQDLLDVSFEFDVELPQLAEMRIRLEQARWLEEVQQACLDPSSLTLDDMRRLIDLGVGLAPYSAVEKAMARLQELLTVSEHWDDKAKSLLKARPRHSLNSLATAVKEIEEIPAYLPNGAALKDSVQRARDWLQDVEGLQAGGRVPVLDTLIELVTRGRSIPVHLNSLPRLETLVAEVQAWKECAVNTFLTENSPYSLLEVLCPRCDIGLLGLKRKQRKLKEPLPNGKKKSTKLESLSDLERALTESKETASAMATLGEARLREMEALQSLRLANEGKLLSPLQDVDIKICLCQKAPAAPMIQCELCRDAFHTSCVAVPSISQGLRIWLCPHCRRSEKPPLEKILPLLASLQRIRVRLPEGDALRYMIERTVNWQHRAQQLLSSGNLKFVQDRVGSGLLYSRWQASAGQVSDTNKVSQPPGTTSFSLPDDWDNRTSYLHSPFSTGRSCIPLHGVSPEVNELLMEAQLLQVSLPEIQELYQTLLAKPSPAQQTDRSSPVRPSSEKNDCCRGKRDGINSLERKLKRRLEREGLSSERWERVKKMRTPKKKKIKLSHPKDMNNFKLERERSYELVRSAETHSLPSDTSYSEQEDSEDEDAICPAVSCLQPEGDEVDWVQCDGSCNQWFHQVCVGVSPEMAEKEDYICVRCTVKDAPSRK
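Measured: NADH fluorescence change, 30 min, RT. System: KDM5BΔAP 200 nM final, H3K4me3 peptide, α-KG, Fe(II), ascorbate, NAD⁺ plus FDH, pH 7.5 HEPES. Compounds: titrated, 10 min pre-incubation with enzyme.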
SNCA expr inhib: reduces expression of the alpha-synuclein gene; HEK-293 SNCA-luciferase knock-in, luminescence, 24 h; Potency, µM (doses to about 57.2 µM), for inactives: top-dose activity change, negative = inhibition, actives largely listed as inhibitors; 140,000 tested, 0.17% active; AID 1671194;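 further: potency means the concentration at half of the fitted maximal effect; plate controls were DMSO cells for no effect and cell-free wells for full effect; nearly all actives have a fitted effect of over 45% in size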
The depositor's hits bear a star; ! = a repeat was not active; [ ] = another dose, or the depositor's remark. Hits are enriched below; roughly 2.9% of the tested compounds scored in any of these assays. Unless noted, the call rests on the fitted dose curve; in most records, active means well fitted curve in the direction sought with a large enough effect; inconclusive means small, poorly fitted or top-dose-only effect, or another doubt; inactive means no such curve, though single readings can be large; an effect the other way counts as inactive or inconclusive.

Cc1cc(C(=O)N[C@H](C)c2c(-c3ccc(Cl)cc3)noc2C(=O)O)c(C)o1 was read as SNCA viab count 20%[87.6 µM], IP6K1 inh -11, KDM5B inhibitor 28µM* and SNCA expr inhib 7%[87.6 µM].
COc1ccc(C(=O)N2CCC(N3CCCNC3=O)CC2)cc1 was read as SNCA viab count 14%[87.6 µM], IP6K1 inh 14, KDM5B inhibitor inactive and SNCA expr inhib -1%[87.6 µM].
Screening Cc1nn(-c2ccccc2)c2c1C(C(C)C)N(C1CCCN(C(=O)Cc3ccc(F)cc3)C1)C2=O (centres undefined) returned IP6K1 inh -2.
For Cc1ccsc1C(=O)Nc1ccccc1Cc1ccccc1 the results were KDM5B inhibitor inactive.
COc1cc(C)c(Sc2cnc(NC(=O)c3ccc(CNC(C)C(C)C)cc3)s2)cc1C(=O)N1CCN(C(C)=O)CC1 (centres undefined) was read as SNCA viab count 27µM*!, IP6K1 inh -13 and SNCA expr inhib inconclusive.
Screening COc1cc(C(=O)NCc2nc3ccccc3n2C(C)C)cc(OC)c1OC returned KDM5B inhibitor inactive.
For c1ccc2oc(CN3Cc4[nH]cnc4C[C@H]3c3nc(-c4ccc5c(c4)OCO5)no3)cc2c1 the results were SNCA viab count -14%, IP6K1 inh 13, KDM5B inhibitor 35µM* and SNCA expr inhib inconclusive.
Cc1ccc(NC(=O)N2CCCC(N3C(=O)c4c(c(C)nn4-c4ccccc4)C3C)C2)cc1F (centres undefined) was read as IP6K1 inh 17.
`COc1ccc(-c2noc(-c3ccc(N4CCCOCC4)nc3)n2)cc1` gave SNCA viab count 1%, IP6K1 inh 1, KDM5B inhibitor 32µM* and SNCA expr inhib 73%.
Screening CN(C)c1ncc2c(n1)C(C)(C(=O)NCCCn1ccnc1)CCC2 (centres undefined) returned SNCA viab count 9%[87.6 µM], IP6K1 inh -4, KDM5B inhibitor 35µM* and SNCA expr inhib 5%[87.6 µM].
`CC(C)CS(=O)(=O)c1oc(-c2ccc(F)cc2)nc1S(=O)(=O)c1ccccc1` gave SNCA viab count 4.5µM*, IP6K1 inh -12, KDM5B inhibitor inconclusive and SNCA expr inhib inconclusive.
`COc1cccc(-c2ccc(C(=O)N3CCC(C(=O)NCc4ccc5c(c4)OCO5)CC3)cc2)c1` gave SNCA viab count 1%[12.5 µM], IP6K1 inh -11 and SNCA expr inhib 19%.
For COc1cccc(-c2cc3c(=O)n(CCNC(=O)c4cc(F)cc(F)c4)ccn3n2)c1 the results were SNCA viab count -23%, IP6K1 inh -12, KDM5B inhibitor inactive and SNCA expr inhib 15%.
`CN(C)C(=O)NC1CCN(Cc2cccc(-c3ccc(F)c(F)c3)c2)CC1` gave IP6K1 inh 23.
For COc1cccc(C(=O)N[C@@H]2CN(c3ccccn3)C[C@H]2CN(C)C)c1OC the results were SNCA viab count 1%, IP6K1 inh 22, KDM5B inhibitor 28µM* and SNCA expr inhib -9%.
For CNC(=O)c1ccc(CN(C2CC2)S(=O)(=O)c2ccc3c(c2)CCC3)cc1 the results were KDM5B inhibitor inactive.
Screening CNC(=O)c1ccc2c(c1)NC(C)(CCCCc1ccccc1)CO2 (centres undefined) returned SNCA viab count -19%[87.6 µM], IP6K1 inh -10, KDM5B inhibitor 32µM* and SNCA expr inhib -17%[87.6 µM].
Screening COc1cccc([S+](=O)([O-])N2CCC3(COc4ccccc4C(=O)N3)C2)c1 (centres undefined) returned SNCA viab count 2%, IP6K1 inh 20, KDM5B inhibitor 32µM* and SNCA expr inhib 12%.
`c1cnc2nc(-c3ccsc3)[nH]c2c1` gave SNCA viab count -17%[87.6 µM], IP6K1 inh 7, KDM5B inhibitor 32µM*! and SNCA expr inhib 22%[87.6 µM].
COc1nccnc1NC1CCN(C(=O)NCc2ccc(F)cc2)CC1 was read as SNCA viab count 0%, IP6K1 inh -4, KDM5B inhibitor 28µM* and SNCA expr inhib -16%.
`Cc1cccc(C)c1NC(=O)Cn1ccn2nc3c(c2c1=O)CCCC3` gave SNCA viab count -2%, IP6K1 inh 1, KDM5B inhibitor inactive and SNCA expr inhib inconclusive.
Screening Cc1cccc(C(=O)NC2CCN(c3cc(-c4cccs4)[nH]n3)C2)c1 (centres undefined) returned SNCA viab count -2%, IP6K1 inh 4, KDM5B inhibitor 11µM* and SNCA expr inhib -12%.
`CCn1c(CO)nnc1C1CC(NC(=O)c2[nH]c3ccc(OC)cc3c2C)C1` (centres undefined) gave SNCA viab count 3%, IP6K1 inh 54, KDM5B inhibitor 28µM* and SNCA expr inhib 7%.
CCN1CC(CNc2nccc(-c3c(C)nn(C)c3C)n2)CC1=O (centres undefined) was read as SNCA viab count -8%, IP6K1 inh 8, KDM5B inhibitor 28µM* and SNCA expr inhib -17%.
For Cc1cn2nc(C(=O)NCc3ccc(Cl)cc3)cc2c(N(C)Cc2ccccc2)n1 the results were SNCA viab count 8%, IP6K1 inh 5, KDM5B inhibitor 14µM* and SNCA expr inhib 1%.
CC(C)C(=O)N1Cc2ccccc2CC2(CCCN2Cc2ccncc2)C1 (centres undefined) was read as SNCA viab count 2%, IP6K1 inh -7, KDM5B inhibitor 56µM* and SNCA expr inhib -5%.
`Cc1ccc(C)c(NS(=O)(=O)c2ccc(N3CC(C(=O)O)CC3=O)cc2)c1` (centres undefined) gave KDM5B inhibitor inactive.
For Cc1noc2c(-c3ccncc3)cc(-c3cccs3)nc12 the results were SNCA viab count 7%[87.6 µM], IP6K1 inh 2, KDM5B inhibitor 5.6µM* and SNCA expr inhib -15%[87.6 µM].
For CNc1ccc(C)cc1C(=O)NC(C(=O)O)c1c(C)n[nH]c1C (centres undefined) the results were SNCA viab count -7%, IP6K1 inh -9, KDM5B inhibitor 32µM* and SNCA expr inhib 14%.
`Cc1nn(-c2ccc(F)cc2)c(Oc2ccccc2F)c1CCC(=O)N1CCCC1` gave SNCA viab count -14%, IP6K1 inh 0, KDM5B inhibitor inactive and SNCA expr inhib -7%.
`COc1ccc(Cl)cc1-c1ccc2c(c1)C(=O)N1CCN(C(=O)C3CCCCC3)C[C@@H]1C(=O)N2` gave SNCA viab count -2%, IP6K1 inh -6, KDM5B inhibitor 10µM* and SNCA expr inhib -23%.
For COc1ccc(NC(=O)c2cc(=O)c3ccc(C)c(C)c3o2)cc1 the results were KDM5B inhibitor inactive.
O=C1COCC2(CN1Cc1cccc(OC(F)(F)F)c1)CN(c1nccs1)C2 was read as SNCA viab count 1%[87.6 µM], IP6K1 inh 7, KDM5B inhibitor inactive and SNCA expr inhib -18%[87.6 µM].
